Results: PMC7862700, “An all-to-all approach to the identification of sequence-specific readers for epigenetic DNA modifications on cytosine”

What was measured:
Test in all cases: DAPPL (digital affinity profiling via proximity ligation, sequencing); 10 mM Tris-HCl pH 7.5, 50 mM NaCl, 1 mM DTT, 4% glycerol, room temperature, 30 min; GST-TFs on glutathione beads, 16-mer random dsDNA library, 0.1% formaldehyde crosslink after washing; high values mean tight binding
FLI1 = target: T1, FLI1 (Homo sapiens, UniProt Q01543 1-452); conditions: protein: recombinant; tags: N-terminal GST; dsDNA, one strand shown
T1 sequence: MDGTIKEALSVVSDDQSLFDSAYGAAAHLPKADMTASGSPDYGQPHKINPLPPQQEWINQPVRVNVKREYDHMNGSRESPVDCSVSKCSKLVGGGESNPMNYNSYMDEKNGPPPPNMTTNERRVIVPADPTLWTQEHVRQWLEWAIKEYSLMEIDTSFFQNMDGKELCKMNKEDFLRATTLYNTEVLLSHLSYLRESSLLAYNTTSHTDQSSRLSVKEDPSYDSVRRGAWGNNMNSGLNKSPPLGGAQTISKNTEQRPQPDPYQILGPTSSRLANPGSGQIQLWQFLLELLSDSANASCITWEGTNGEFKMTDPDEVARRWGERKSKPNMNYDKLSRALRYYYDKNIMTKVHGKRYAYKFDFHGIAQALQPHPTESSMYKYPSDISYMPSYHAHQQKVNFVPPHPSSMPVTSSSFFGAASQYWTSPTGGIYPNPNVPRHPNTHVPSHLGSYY
Outline: (§1)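 Pools were built from human transcription factors expressed in yeast as GST fusions, captured on glutathione beads and DNA-barcoded, along with a tag-only sample. Incubation with 200 nmole of a 16-mer random double-stranded DNA library lasted 30 min at room temperature in Tris/NaCl/DTT/glycerol buffer, and was followed by washing, 0.1% formaldehyde crosslinking, proximity ligation, PCR amplification and Illumina NextSeq500 sequencing. Binding signal is the quotient of each hexamer's read frequency for a factor and its frequency for the tag-only sample.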

ELK1 = target: T2, ELK1 (Homo sapiens, UniProt P19419 1-428); conditions: protein: recombinant; tags: N-terminal GST; dsDNA, one strand shown
T2 sequence: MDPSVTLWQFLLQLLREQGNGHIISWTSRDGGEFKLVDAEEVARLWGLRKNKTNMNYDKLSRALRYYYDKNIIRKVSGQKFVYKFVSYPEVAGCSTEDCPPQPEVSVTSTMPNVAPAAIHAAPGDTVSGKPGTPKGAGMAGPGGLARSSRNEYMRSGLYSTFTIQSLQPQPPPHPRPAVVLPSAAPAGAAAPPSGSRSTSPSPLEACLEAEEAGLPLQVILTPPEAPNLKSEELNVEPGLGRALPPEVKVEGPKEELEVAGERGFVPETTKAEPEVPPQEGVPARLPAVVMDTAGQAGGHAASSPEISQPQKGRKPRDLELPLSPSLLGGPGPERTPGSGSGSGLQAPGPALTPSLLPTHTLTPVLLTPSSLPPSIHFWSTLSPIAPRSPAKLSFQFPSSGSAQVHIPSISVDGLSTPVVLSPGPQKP
Outline: as §1

GABPA = target: T3, GABPA (Homo sapiens, UniProt Q06546 1-454); conditions: protein: recombinant; tags: N-terminal GST; dsDNA, one strand shown
T3 sequence: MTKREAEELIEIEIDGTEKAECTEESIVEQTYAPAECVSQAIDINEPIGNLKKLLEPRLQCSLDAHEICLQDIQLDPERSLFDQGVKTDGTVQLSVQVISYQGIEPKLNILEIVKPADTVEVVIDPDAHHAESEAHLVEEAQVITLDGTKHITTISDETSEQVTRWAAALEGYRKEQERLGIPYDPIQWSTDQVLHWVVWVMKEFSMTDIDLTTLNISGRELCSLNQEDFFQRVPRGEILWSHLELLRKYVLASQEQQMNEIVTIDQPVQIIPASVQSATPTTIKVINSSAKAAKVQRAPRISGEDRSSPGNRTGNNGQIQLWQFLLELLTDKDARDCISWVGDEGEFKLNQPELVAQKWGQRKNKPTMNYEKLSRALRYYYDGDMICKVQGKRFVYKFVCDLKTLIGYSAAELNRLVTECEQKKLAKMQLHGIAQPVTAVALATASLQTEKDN
Outline: as §1

ELF1 = ELF1 (Homo sapiens, UniProt P32519 1-619); conditions: protein: recombinant; tags: N-terminal GST; dsDNA, one strand shown
ELF1, sequence (P32519 whole entry): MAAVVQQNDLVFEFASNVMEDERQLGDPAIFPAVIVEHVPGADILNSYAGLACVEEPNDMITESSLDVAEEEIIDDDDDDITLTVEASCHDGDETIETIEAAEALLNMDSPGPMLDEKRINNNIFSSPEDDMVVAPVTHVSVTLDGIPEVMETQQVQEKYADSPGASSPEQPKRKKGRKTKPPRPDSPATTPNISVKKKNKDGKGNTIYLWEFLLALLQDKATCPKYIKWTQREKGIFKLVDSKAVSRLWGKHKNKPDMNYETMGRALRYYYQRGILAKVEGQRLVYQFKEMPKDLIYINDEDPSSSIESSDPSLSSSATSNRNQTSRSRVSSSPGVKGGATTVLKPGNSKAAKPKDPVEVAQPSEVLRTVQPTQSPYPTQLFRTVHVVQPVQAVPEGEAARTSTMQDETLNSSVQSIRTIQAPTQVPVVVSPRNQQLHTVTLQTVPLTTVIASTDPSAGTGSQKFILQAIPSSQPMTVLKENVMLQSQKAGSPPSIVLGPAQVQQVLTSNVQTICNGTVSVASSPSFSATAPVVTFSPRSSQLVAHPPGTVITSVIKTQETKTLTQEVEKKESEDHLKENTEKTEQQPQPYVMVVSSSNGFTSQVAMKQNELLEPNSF
Outline: as §1

EHF = target: T4, EHF (Homo sapiens, UniProt Q9NZC4 1-300); conditions: protein: recombinant; tags: N-terminal GST; dsDNA, one strand shown
T4 sequence: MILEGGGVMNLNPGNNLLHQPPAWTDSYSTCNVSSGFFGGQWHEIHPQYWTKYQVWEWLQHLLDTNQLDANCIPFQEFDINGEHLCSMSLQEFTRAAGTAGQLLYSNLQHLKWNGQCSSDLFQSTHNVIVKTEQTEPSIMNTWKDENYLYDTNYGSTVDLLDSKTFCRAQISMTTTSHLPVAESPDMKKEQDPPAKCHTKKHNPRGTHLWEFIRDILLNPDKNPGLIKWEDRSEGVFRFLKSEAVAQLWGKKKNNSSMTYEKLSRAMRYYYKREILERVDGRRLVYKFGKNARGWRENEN
Outline: as §1

SPI1 = SPI1 (Homo sapiens, UniProt P17947 1-270); conditions: protein: recombinant; tags: N-terminal GST; dsDNA, one strand shown
Outline: as §1

ELK3 = target: T5, ELK3 (Homo sapiens, UniProt P41970 1-407); conditions: protein: recombinant; tags: N-terminal GST; dsDNA, one strand shown
T5 sequence: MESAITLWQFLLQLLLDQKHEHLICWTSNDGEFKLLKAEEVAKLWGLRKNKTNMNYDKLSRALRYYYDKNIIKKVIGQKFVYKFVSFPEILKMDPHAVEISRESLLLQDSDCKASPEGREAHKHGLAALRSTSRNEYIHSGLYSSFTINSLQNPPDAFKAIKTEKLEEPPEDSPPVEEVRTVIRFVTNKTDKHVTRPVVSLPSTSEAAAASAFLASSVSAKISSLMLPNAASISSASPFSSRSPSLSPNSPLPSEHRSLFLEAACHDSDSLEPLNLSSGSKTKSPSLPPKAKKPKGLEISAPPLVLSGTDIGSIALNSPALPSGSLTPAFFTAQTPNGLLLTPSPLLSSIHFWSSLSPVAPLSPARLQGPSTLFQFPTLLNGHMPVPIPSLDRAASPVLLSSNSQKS
Outline: as §1

ETV5 = ETV5 (Homo sapiens, UniProt P41161 1-510); conditions: protein: recombinant; tags: N-terminal GST; dsDNA, one strand shown
ETV5, sequence (P41161 whole entry): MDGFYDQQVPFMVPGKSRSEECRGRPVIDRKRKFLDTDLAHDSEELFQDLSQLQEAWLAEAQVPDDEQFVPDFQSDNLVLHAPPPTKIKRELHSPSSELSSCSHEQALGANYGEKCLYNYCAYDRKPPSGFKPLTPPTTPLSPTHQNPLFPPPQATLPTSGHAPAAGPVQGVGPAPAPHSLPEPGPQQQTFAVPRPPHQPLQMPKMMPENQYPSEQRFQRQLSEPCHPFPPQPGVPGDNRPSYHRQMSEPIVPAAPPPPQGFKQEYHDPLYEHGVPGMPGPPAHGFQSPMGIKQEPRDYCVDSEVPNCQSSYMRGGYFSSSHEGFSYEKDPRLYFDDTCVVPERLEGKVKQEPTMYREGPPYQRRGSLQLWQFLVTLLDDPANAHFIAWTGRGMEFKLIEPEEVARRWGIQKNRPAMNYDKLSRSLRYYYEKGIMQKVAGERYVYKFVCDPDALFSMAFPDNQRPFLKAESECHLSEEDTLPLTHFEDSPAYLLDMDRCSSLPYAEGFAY
Outline: as §1

HSF1 = HSF1 (Homo sapiens, UniProt Q00613 1-529); conditions: protein: recombinant; tags: N-terminal GST; chain copies: 3; dsDNA, one strand shown
HSF1, sequence (Q00613 whole entry): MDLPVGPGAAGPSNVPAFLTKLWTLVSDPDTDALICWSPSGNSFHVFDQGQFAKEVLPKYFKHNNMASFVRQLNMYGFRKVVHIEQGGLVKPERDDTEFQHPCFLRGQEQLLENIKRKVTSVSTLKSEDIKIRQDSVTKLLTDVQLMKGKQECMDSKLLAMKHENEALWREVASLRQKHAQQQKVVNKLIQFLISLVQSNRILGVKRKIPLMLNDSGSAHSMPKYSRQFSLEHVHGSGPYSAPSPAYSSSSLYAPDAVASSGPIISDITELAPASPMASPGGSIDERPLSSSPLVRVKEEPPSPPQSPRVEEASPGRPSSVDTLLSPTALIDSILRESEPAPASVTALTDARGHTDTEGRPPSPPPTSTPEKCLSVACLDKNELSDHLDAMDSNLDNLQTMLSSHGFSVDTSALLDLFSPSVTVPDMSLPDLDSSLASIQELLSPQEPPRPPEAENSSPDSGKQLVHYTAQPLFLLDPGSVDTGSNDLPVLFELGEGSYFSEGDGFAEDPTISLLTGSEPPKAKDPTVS
Outline: as §1

SPIC = target: T6, SPIC (Homo sapiens, UniProt Q8N5J4 1-248); conditions: protein: recombinant; tags: N-terminal GST; dsDNA, one strand shown
T6 sequence: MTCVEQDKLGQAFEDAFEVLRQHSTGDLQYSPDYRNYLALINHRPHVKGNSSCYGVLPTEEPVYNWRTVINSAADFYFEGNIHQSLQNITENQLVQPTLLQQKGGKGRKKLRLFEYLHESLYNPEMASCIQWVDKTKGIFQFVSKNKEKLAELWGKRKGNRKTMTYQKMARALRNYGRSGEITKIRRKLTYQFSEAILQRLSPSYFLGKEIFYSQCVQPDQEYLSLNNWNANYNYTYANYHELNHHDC
Outline: as §1

ELF4 = ELF4 (Homo sapiens, UniProt Q99607 1-663); conditions: protein: recombinant; tags: N-terminal GST; dsDNA, one strand shown
ELF4, sequence (Q99607 whole entry): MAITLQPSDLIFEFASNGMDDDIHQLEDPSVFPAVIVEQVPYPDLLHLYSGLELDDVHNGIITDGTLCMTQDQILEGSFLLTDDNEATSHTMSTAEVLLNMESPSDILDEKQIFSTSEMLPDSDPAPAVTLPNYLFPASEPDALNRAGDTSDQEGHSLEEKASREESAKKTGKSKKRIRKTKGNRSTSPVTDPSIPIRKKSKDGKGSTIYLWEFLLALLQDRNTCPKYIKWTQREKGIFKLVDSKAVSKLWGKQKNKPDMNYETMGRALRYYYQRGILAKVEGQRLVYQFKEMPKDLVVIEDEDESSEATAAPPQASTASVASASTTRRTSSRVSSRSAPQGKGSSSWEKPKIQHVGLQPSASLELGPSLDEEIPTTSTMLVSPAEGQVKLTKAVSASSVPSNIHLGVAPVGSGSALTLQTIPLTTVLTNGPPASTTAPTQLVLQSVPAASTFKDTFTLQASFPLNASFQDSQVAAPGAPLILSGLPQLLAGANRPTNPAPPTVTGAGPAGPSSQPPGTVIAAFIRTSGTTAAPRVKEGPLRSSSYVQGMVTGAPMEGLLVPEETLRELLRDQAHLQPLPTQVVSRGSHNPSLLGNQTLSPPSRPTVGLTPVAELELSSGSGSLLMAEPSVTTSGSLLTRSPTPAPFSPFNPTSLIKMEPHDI
Outline: as §1

ELK4 = target: T7, ELK4 (Homo sapiens, UniProt P28324-2 1-405); conditions: protein: recombinant; tags: N-terminal GST; dsDNA, one strand shown
T7 sequence: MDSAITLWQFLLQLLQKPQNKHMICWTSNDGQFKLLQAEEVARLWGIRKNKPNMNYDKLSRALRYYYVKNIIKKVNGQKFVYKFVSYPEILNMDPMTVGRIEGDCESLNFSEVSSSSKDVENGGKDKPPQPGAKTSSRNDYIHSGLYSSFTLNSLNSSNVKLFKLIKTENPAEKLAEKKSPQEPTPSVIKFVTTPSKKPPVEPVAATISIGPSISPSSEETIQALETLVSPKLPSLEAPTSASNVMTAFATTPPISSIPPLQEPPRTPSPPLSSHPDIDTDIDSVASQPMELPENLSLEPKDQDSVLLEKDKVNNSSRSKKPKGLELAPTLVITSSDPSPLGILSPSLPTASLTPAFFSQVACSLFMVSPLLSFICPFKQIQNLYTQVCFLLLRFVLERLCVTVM
Outline: as §1

ETV2 = target: T8, ETV2 (Homo sapiens, UniProt O00321 1-342); conditions: protein: recombinant; tags: N-terminal GST; dsDNA, one strand shown
T8 sequence: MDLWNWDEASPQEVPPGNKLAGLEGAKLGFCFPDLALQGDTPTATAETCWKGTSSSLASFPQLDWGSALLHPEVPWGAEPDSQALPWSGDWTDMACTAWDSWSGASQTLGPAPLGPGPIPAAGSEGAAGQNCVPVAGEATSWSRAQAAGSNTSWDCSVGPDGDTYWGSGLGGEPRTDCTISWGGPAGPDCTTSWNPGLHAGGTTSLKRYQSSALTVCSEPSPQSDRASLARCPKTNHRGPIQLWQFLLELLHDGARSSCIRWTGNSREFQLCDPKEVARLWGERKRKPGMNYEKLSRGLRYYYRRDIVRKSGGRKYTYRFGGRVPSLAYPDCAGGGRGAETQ
Outline: as §1

ELF3 = target: T9, ELF3 (Homo sapiens, UniProt P78545 1-371); conditions: protein: recombinant; tags: N-terminal GST; dsDNA, one strand shown
T9 sequence: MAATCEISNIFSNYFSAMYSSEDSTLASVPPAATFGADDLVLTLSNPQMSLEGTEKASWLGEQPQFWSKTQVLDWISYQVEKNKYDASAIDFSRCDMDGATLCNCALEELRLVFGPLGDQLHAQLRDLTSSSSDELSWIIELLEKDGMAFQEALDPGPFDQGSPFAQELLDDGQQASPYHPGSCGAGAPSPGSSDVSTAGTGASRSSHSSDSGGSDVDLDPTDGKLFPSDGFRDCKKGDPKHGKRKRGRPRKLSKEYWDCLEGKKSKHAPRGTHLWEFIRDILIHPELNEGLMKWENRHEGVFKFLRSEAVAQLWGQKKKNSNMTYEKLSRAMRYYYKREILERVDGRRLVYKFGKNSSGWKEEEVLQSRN
Outline: as §1

CRX = CRX (Homo sapiens, UniProt O43186 1-299); conditions: protein: recombinant; tags: N-terminal GST; dsDNA, one strand shown
CRX, sequence (O43186 whole entry): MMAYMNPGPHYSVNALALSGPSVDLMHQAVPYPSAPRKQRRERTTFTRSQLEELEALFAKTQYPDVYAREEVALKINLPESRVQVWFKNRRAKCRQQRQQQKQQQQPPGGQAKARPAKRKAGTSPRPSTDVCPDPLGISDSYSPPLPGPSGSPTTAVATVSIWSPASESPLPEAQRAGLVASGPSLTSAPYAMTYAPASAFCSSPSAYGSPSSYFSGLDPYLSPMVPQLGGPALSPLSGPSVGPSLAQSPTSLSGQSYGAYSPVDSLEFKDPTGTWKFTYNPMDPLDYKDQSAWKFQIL
Outline: as §1

SPIB = SPIB (Homo sapiens, UniProt Q01892 1-262); conditions: protein: recombinant; tags: N-terminal GST; dsDNA, one strand shown
SPIB, sequence (Q01892 whole entry): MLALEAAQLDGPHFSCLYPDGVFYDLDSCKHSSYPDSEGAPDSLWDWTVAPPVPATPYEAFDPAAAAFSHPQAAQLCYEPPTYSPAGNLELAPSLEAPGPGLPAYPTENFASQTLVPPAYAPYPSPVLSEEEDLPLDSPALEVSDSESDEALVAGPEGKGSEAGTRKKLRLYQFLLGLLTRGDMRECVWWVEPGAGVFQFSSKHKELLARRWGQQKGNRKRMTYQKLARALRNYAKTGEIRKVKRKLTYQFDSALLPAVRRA
Outline: as §1

FEV = target: T10, FEV (Homo sapiens, UniProt Q99581 1-238); conditions: protein: recombinant; tags: N-terminal GST; dsDNA, one strand shown
T10 sequence: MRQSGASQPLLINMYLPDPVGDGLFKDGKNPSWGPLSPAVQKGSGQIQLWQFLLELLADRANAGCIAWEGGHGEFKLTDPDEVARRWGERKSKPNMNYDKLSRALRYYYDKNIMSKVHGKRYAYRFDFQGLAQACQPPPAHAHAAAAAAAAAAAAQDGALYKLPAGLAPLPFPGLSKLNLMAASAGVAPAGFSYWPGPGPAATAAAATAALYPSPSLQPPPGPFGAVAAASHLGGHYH
Outline: as §1

ETV1 = ETV1 (Homo sapiens, UniProt P50549 1-477); conditions: protein: recombinant; tags: N-terminal GST; dsDNA, one strand shown
ETV1, sequence (P50549 whole entry): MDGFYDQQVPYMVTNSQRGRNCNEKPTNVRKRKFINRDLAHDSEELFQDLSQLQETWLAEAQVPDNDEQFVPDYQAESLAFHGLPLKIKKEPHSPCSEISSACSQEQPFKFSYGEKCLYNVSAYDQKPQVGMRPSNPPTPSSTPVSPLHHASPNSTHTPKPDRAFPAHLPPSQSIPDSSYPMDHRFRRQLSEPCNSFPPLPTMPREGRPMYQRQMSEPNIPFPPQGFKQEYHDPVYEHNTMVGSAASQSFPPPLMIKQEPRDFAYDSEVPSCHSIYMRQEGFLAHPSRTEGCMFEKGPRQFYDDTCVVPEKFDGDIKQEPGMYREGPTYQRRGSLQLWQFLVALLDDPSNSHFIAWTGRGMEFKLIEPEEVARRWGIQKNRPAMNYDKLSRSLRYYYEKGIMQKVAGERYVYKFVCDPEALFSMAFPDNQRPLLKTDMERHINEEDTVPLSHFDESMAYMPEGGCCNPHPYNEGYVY
Outline: as §1

Row | Sequence | binding signal (FLI1) | binding signal (ELK1) | binding signal (GABPA) | binding signal (ELF1) | binding signal (EHF) | binding signal (SPI1) | binding signal (ELK3) | binding signal (ETV5) | binding signal (HSF1) | binding signal (SPIC) | binding signal (ELF4) | binding signal (ELK4) | binding signal (ETV2) | binding signal (ELF3) | binding signal (CRX) | binding signal (SPIB) | binding signal (FEV) | binding signal (ETV1)
1 | TGATCA | 1.04 fold enrichment (6-mer frequency, TF over GST control) | 1.05 fold enrichment (6-mer frequency, TF over GST control) | 1.03 fold enrichment (6-mer frequency, TF over GST control) | 1.07 fold enrichment (6-mer frequency, TF over GST control) | 1.08 fold enrichment (6-mer frequency, TF over GST control) | 1.02 fold enrichment (6-mer frequency, TF over GST control) | 1.18 fold enrichment (6-mer frequency, TF over GST control) | 1.02 fold enrichment (6-mer frequency, TF over GST control) | 1.08 fold enrichment (6-mer frequency, TF over GST control) | 1.16 fold enrichment (6-mer frequency, TF over GST control) | 1.1 fold enrichment (6-mer frequency, TF over GST control) | 1.02 fold enrichment (6-mer frequency, TF over GST control) | 1.1 fold enrichment (6-mer frequency, TF over GST control) | 1.03 fold enrichment (6-mer frequency, TF over GST control) | 1.18 fold enrichment (6-mer frequency, TF over GST control) | – | – | –
2 | CCGAAG | 1.12 fold enrichment (6-mer frequency, TF over GST control) | 1.09 fold enrichment (6-mer frequency, TF over GST control) | 1.12 fold enrichment (6-mer frequency, TF over GST control) | 1 fold enrichment (6-mer frequency, TF over GST control) | 1.03 fold enrichment (6-mer frequency, TF over GST control) | – | 1.03 fold enrichment (6-mer frequency, TF over GST control) | 1.02 fold enrichment (6-mer frequency, TF over GST control) | 1.35 fold enrichment (6-mer frequency, TF over GST control) | 1.23 fold enrichment (6-mer frequency, TF over GST control) | 1.05 fold enrichment (6-mer frequency, TF over GST control) | 1.2 fold enrichment (6-mer frequency, TF over GST control) | 1.31 fold enrichment (6-mer frequency, TF over GST control) | 1.02 fold enrichment (6-mer frequency, TF over GST control) | 1.11 fold enrichment (6-mer frequency, TF over GST control) | 1.04 fold enrichment (6-mer frequency, TF over GST control) | 1.04 fold enrichment (6-mer frequency, TF over GST control) | 1.01 fold enrichment (6-mer frequency, TF over GST control)
